{"source": "PubChem BioAssay (NCATS)", "note": "Records with an inconclusive call do not appear. The source made the active and inactive calls. The call rests on the fitted dose curve; in most records, active means well fitted cell-killing curve with a large enough effect; inconclusive means small, poorly fitted or top-dose-only effect, or effect the other way; inactive means no such curve, though single readings can be large or run the other way. Potency means the concentration at half of the fitted maximal effect."}
{"assay": "Viability qHTS for spleen associated tyrosine kinase inhibitor (SYKi) naive MV4-11 cells (AID 1963823); further: nearly all actives have a fitted effect of over 40% in size", "settings": "MV4-11 AML viability, CellTiter-Glo luminescence, 72 h; series mostly up to 45 µM; viability (% of control): at the top concentration", "outline": "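Seeding of 500 SYKi-naive MV4-11 cells per well onto pre-dispensed compounds preceded a 72 hr incubation at 37 C. Luminescent CellTiter-Glo signal, read after 10 min at room temperature, reflected viable cells.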"}
{"smiles": "COC(=O)C1=C(C)NC(C)=C(C(=O)OCCN(C)Cc2ccccc2)C1c1cccc([N+](=O)[O-])c1", "note": "(stereo not given)", "Potency": "11.9 µM (active)"}
{"smiles": "CCOc1cccc2c1OC(c1ccc(F)cc1)C([N+](=O)[O-])=C2", "note": "(stereo not given)", "Potency": "1.16 µM (active)"}
{"smiles": "c1ccc(-c2cnn3cc(-c4ccc(OCCN5CCOCC5)cc4)cnc23)cc1", "Potency": "0.0184 µM (active)"}
{"smiles": "Cc1csc(N(C(=O)CSc2ccc(-c3ccccc3)nn2)C2CC2)n1", "viability (% of control)": "75.7% (inactive)"}
{"smiles": "CC(=O)NC1C(OC(C)(C)C2CCC3(C)C=C(C4CCC5C4(C)CC(O)C4OC(C(C)(C)O)CCC45C)CCC3O2)OC(CO)C(O)C1O", "note": "(stereo not given)", "Potency": "1.93 µM (active)"}
{"smiles": "CC1(C)C[C@H](O)C[C@@]2(C)OC(=O)C=C12", "viability (% of control)": "58.1% [at 91.9 µM] (inactive)"}
{"smiles": "CC(O)/C=C/C1OC(=O)CC1Nc1ccc(C(=O)O)cc1", "note": "(stereo not given)", "viability (% of control)": "84.7% (inactive)"}
{"smiles": "C=C1C(=O)O[C@@H]2[C@H]1CC(=O)[C@H](C)[C@@](O)(C(=O)/C=C/C)[C@H]2OC(=O)C(C)CC", "note": "(stereo not given in full)", "Potency": "0.36 µM (active)"}
{"smiles": "C=C1CCC2C(C)(COC(C)=O)CCCC2(C)C1CCC(C)CC(=O)O", "note": "(stereo not given)", "viability (% of control)": "72.8% (inactive)"}
{"smiles": "CCC(CC)C(=O)OC12C(OC(=O)C(C)C)C(C)C3(O)C(C=C(CO)CC4(O)C(=O)C(C)=CC43)C1C2(C)C", "note": "(stereo not given)", "Potency": "0.0282 µM (active)"}
{"smiles": "C[C@]12CCC[C@](C)(C(=O)O)C1[C@@H](O)[C@@H](O)C13CC(CCC12)C(CO)(O[C@@H]1O[C@H](CO)[C@@H](O)[C@H](O)[C@H]1O)C3", "note": "(stereo not given in full)", "viability (% of control)": "81.5% [at 17.3 µM] (inactive)"}
{"smiles": "C=C1CCC(OC(C)=O)C2(C)CC3OC(=O)C(C)=C3CC12", "note": "(stereo not given)", "viability (% of control)": "91.5% (inactive)"}
{"smiles": "CN(c1ccccc1CNc1nc(Nc2ccc3c(c2)CC(=O)N3)ncc1C(F)(F)F)S(C)(=O)=O", "Potency": "0.291 µM (active)"}
{"smiles": "CC(=O)O[C@@H]1[C@H]2[C@@H](OC(=O)c3ccccc3)[C@@H](C)C[C@]2(O)[C@H](OC(C)=O)[C@@]2(C)[C@@H]3CC(C)(C)C(=O)[C@]3(OC(C)=O)C[C@@]12C", "viability (% of control)": "57.8% [at 17.3 µM] (inactive)"}
{"smiles": "CN([C@H]1c2cc(OCCCC(F)(F)F)ccc2OC(C)(C)[C@@H]1O)S(C)(=O)=O", "viability (% of control)": "69.6% (inactive)"}
{"smiles": "C=CC1(C)C=C2CC[C@H]3[C@@](C)(C(=O)O)CCC[C@]3(C)C2CC1", "note": "(stereo not given in full)", "Potency": "1.61 µM (active)"}
{"smiles": "CC(CC12CCCN1C(=O)C1CCCN1C2=O)OC(N)=O", "note": "(stereo not given)", "viability (% of control)": "77.8% (inactive)"}
{"smiles": "O=c1c2ccccc2nc2n1CCC2O", "note": "(stereo not given)", "viability (% of control)": "82.6% [at 91.9 µM] (inactive)"}
{"smiles": "CC(NC(=O)[C@H](Cc1ccccc1)NC(=O)OCc1ccccc1)C(=O)CF", "note": "(stereo not given in full)", "viability (% of control)": "60.4% (inactive)"}
{"smiles": "O=C(O)[C@H](Cc1ccccc1)Oc1ccc(-c2ccccc2)cc1", "viability (% of control)": "57.5% (inactive)"}
{"smiles": "C=C1CCC2C(C)(C)CC(O)CC2(C)C1CCC(C)CC(=O)O", "note": "(stereo not given)", "viability (% of control)": "68.5% (inactive)"}
{"smiles": "CCOc1ccc(-c2ccc(Cn3c(CC(C)(C)C(=O)O)c(SC(C)(C)C)c4cc(OCc5ccc(C)cn5)ccc43)cc2)cn1", "viability (% of control)": "54.8% (inactive)"}
{"smiles": "C=C1CC[C@H]2[C@@](C)(CCC(O)[C@@]2(C)CO)[C@@H]1CCC1=CCOC1=O", "note": "(stereo not given in full)", "viability (% of control)": "34.7% (inactive)"}
{"smiles": "C#CCCCn1cc(-c2cccc3c2N[C@@H](C)CC(=O)N3)cn1", "viability (% of control)": "54.2% (inactive)"}
{"smiles": "O=C(Nc1ccn(Cc2c(F)cccc2C(F)(F)F)n1)c1c(F)cccc1F", "viability (% of control)": "72.8% [at 9.25 µM] (inactive)"}
{"smiles": "Cc1occc1C(=O)n1ccnc1", "viability (% of control)": "65% (inactive)"}
{"smiles": "C=C1[C@@H]2CC[C@@H]3[C@@](CCC4C(C(=O)O)(C(=O)O)C[C@@H](O[C@@H]5O[C@H](CO)[C@@H](O)[C@H](O)[C@H]5OC(=O)CC(C)C)C[C@]43C)(C2)[C@H]1O", "note": "(stereo not given in full)", "viability (% of control)": "51.5% [at 17.3 µM] (inactive)"}
{"smiles": "C[C@@H]1C(=O)O[C@H]2C[C@]34[C@H]5C[C@@H](C(C)(C)C)[C@]36[C@@H](OC(=O)[C@H]6O)O[C@]4(C(=O)O5)[C@]21O", "viability (% of control)": "75.3% [at 17.3 µM] (inactive)"}
{"smiles": "CC(NC(=O)Cc1cc(F)cc(F)c1)C(=O)NC1C(=O)N(C)c2ccccc2-c2ccccc21", "note": "(stereo not given)", "Potency": "5.17 µM (active)"}
{"smiles": "C[C@H]1CC(=O)C2=C(C1)C(O)C(O)[C@@]1(O)[C@H]2C(=O)c2cccc(O)c2[C@@H]1O", "note": "(stereo not given in full)", "viability (% of control)": "65.5% (inactive)"}
{"smiles": "CN1CCC(c2c[nH]c3ccc(NC(=O)c4ccc(F)cc4)cc23)CC1", "viability (% of control)": "63% (inactive)"}
{"smiles": "CC(=O)O[C@H]1[C@@]2(O)C[C@H](C)[C@H](OC(=O)c3ccccc3)[C@@H]2[C@@H](OC(=O)CO)[C@]2(OC(C)=O)C[C@H]3C(=O)C(C)(C)C[C@@H]3[C@@]1(C)[C@H]2OC(C)=O", "viability (% of control)": "78.5% [at 17.3 µM] (inactive)"}
{"smiles": "CN(C)C/C=C/C(=O)Nc1cc2c(Nc3ccc(F)c(Cl)c3)ncnc2cc1OC1CCOC1", "note": "(stereo not given)", "Potency": "1.16 µM (active)"}
{"smiles": "O=S1(=O)CCN(Cc2cc(NCC3CCOCC3)c3[nH]c(-c4ccccc4)cc3c2)CC1", "viability (% of control)": "3.26% (inactive)"}
{"smiles": "CC(C)C(NC(=O)c1ccc(O)cc1)C(=O)N1CCCC1C(=O)Nc1c(O)cccc1C(=O)O", "note": "(stereo not given)", "viability (% of control)": "77.5% [at 17.3 µM] (inactive)"}
{"smiles": "C[C@H](NC(=O)CCc1nc2ccccc2c(=O)[nH]1)c1ccccc1", "viability (% of control)": "63.7% (inactive)"}
{"smiles": "CC(=O)O[C@H]1CC2C(COC(=O)CC(C)C)=CO[C@@H](OC(=O)CC(C)C)C2[C@]12CO2", "note": "(stereo not given in full)", "Potency": "1.42 µM (active)"}
{"smiles": "C[C@H]1C[C@H]2[C@@H]3CCC4=CC(=O)C=C[C@]4(C)[C@@]3(F)[C@@H](O)C[C@]2(C)[C@@]1(O)C(=O)COP(=O)(O)O", "viability (% of control)": "97.6% (inactive)"}
{"smiles": "C=C(C)C(=O)OC1CC(CO)CCC/C(CO)=C/C2OC(=O)C(=C)C21", "note": "(stereo not given)", "Potency": "1.61 µM (active)"}
{"smiles": "CC(=O)O[C@H](C[C@@H](C)[C@H]1C(=O)[C@H](O)[C@@]2(C)[C@@H]3CCC4C(C)(C)[C@@H](O[C@@H]5OC[C@H](O)[C@H](O)[C@H]5O)CC[C@@]45C[C@@]35CC[C@]12C)[C@@H]1OC1(C)C", "note": "(stereo not given in full)", "viability (% of control)": "68.6% [at 17.3 µM] (inactive)"}
